Experimental data published in PubChem BioAssay (NCI).
Compounds without any hit were thinned out: in the full panel of roughly 79,000, 15% have a hit. Calls of active or inactive are those of the source. No stated cut-off is given here; in the data, active means growth inhibition above about 70%; inactive means the rest.

What was measured:
[1] = NCI Yeast Anticancer Drug Screen. Data for the rad18 strain (AID 177); settings: S. cerevisiae rad18 mutant growth inhibition, hits give high values
Method in brief: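 Growth of the mutant yeast strain after compound exposure, normalised to vehicle-only cultures.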

[2] = NCI Yeast Anticancer Drug Screen. Data for the rad52 strain (AID 147);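 further: 0% = growth of vehicle-treated control cultures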; settings: S. cerevisiae rad52 mutant growth inhibition, hits give high values
Method in brief: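 Compounds are applied to a genetically defined yeast strain lacking normal DNA damage repair, and inhibition of growth is expressed relative to cultures given vehicle only.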

[3] = NCI Yeast Anticancer Drug Screen. Data for the wt1 strain (AID 149);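 further: 0% = growth of vehicle-treated wt1 cultures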; settings: S. cerevisiae wt1 strain (SPY 50644) growth inhibition, hits give high values
Method in brief: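 Vehicle-normalised growth inhibition; strain wt1; compound exposure.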

[4] = NCI Yeast Anticancer Drug Screen. Data for the rad50 strain (AID 155);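 further: 0% = growth of vehicle-only cultures of the same strain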; settings: S. cerevisiae rad50 strain growth inhibition, hits give high values
Method in brief: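 A DNA repair-deficient yeast mutant serves as the test organism; compound-induced growth inhibition is calculated against vehicle-treated cells.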

[5] = NCI Yeast Anticancer Drug Screen. Data for the mec2-1 strain (AID 157); settings: S. cerevisiae mec2-1 strain, hits give high values
Method in brief: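 Strain: mec2-1 (DNA repair/cell cycle alteration). Compound exposure, then growth measured; inhibition expressed relative to vehicle.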

[6] = NCI Yeast Anticancer Drug Screen. Data for the rad14 strain (AID 159);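 further: 0% = growth of vehicle-treated control cultures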; settings: S. cerevisiae rad14 strain growth inhibition, hits give high values
Method in brief: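 Vehicle-treated cultures served as the baseline for growth inhibition of a DNA repair-mutant yeast strain exposed to each compound.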

[7] = NCI Yeast Anticancer Drug Screen. Data for the CLN2oe strain (AID 163);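 further: 0% = growth of vehicle-only control cultures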; settings: S. cerevisiae CLN2oe strain, hits give high values
Method in brief: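 Growth of a genetically modified yeast strain is measured after compound exposure and compared with cultures given vehicle alone.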

[8] = NCI Yeast Anticancer Drug Screen. Data for the cln2 rad14 strain (AID 165);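 further: 0% = growth equal to vehicle treated cultures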; settings: S. cerevisiae cln2 rad14 strain, hits give high values
Method in brief: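 Compounds are applied to the cln2 rad14 yeast strain, and growth is then compared with that of vehicle-treated cultures to give inhibition.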

[9] = NCI Yeast Anticancer Drug Screen. Data for the bub3 strain (AID 167); settings: S. cerevisiae bub3 mutant strain, hits give high values
Method in brief: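 Inhibition values come from growth of compound-treated mutant yeast normalised to vehicle-treated controls.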

[10] = NCI Yeast Anticancer Drug Screen. Data for the wt2 strain (AID 169);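 further: 0% = growth of vehicle-treated yeast cultures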; settings: S. cerevisiae wt2 strain growth inhibition, hits give high values
Method in brief: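 This strain belongs to a panel of yeast strains with defined genetic alterations in DNA damage repair or cell cycle control. Compounds are applied, and growth inhibition is measured against vehicle-treated cultures.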

[11] = NCI Yeast Anticancer Drug Screen. Data for the mlh1 strain (AID 171);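 further: 0% = growth of vehicle-treated control cultures of the same strain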; settings: S. cerevisiae mlh1 strain growth inhibition, hits give high values
Method in brief: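 Growth of the mutant yeast strain after compound exposure, expressed as inhibition relative to vehicle-only controls.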

[12] = NCI Yeast Anticancer Drug Screen. Data for the sgs1 strain (AID 173);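 further: 0% = growth of vehicle-only control cultures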; settings: S. cerevisiae sgs1 mutant, hits give high values
Method in brief: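 Growth of a yeast strain bearing a defined genetic alteration is measured after compound treatment. Inhibition is expressed relative to vehicle-only controls.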

[13] = NCI Yeast Anticancer Drug Screen. Data for the mlh1 rad18 strain (AID 175); settings: S. cerevisiae mlh1 rad18 strain growth inhibition, hits give high values
Method in brief: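 Read-out is yeast growth inhibition, calculated against vehicle-only controls. The compound was applied to a strain engineered with DNA damage repair alterations.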

[14] = NCI Yeast Anticancer Drug Screen. Data for the rad50EPP+ strain (AID 151);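 further: 0% = growth of vehicle-treated control cultures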; settings: S. cerevisiae rad50 mutant strain, hits give high values
Method in brief: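 Compounds were applied to the rad50EPP+ yeast strain, which bears a defined DNA repair alteration, and growth inhibition was determined relative to vehicle-treated cultures.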

[15] = NCI Yeast Anticancer Drug Screen. Data for the sgs1 mgt1 strain (AID 161);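 further: 0% = growth of cultures given vehicle only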; settings: S. cerevisiae sgs1 mgt1 strain, hits give high values
Method in brief: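 Inhibition of yeast growth, normalised to vehicle-treated controls, is reported for a strain bearing genetic alterations in DNA damage repair.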

[16] = at 5.0 µM (retest, dose inferred, filed as 0.5)
[17] = at 50.0 µM (retest, dose inferred, filed as 5.0)

Measured: growth inhibition

CCc1[nH]nc(C(N)=O)c1N=NN(C)C
inactive: [1]; at 1.2 µM 1% | [1]; at 3.7 µM 6% | [1]; at 11.0 µM 28%
active: [1]; at 33.0 µM 85% | [1]; at 100.0 µM 96%

Cc1cccc(/C=N\NC(=S)N2CCCCC2)n1
inactive: [2]; at 1.2 µM -17% | [2]; at 3.7 µM 67% | [3]; at 1.2 µM -5% | [4]; at 1.2 µM 19% | [4]; at 3.7 µM 57% | [5]; at 1.2 µM -41% | [6]; at 1.2 µM -19% | [7]; at 1.2 µM 8% | [9]; at 1.2 µM -2% | [10]; at 1.2 µM 7% | [11]; at 1.2 µM -33% | [11]; at 3.7 µM 63% | [12]; at 1.2 µM 2%
active: [2]; at 11.0 µM 97% | [2]; at 33.0 µM 98% | [2]; at 100.0 µM 97% | [3]; at 3.7 µM 92% | [3]; at 11.0 µM 99% | [3]; at 33.0 µM 99% | [3]; at 100.0 µM 99% | [4]; [16] 98% | [4]; at 11.0 µM 97% | [4]; at 33.0 µM 97% | [4]; [17] 100% | [4]; at 50.0 µM 88.8% | [4]; at 100.0 µM 98% | [5]; at 3.7 µM 93% | [5]; [16] 97% | [5]; at 11.0 µM 98% | [5]; at 33.0 µM 99% | [5]; [17] 100% | [5]; at 50.0 µM 93.2% | [5]; at 100.0 µM 98% | [6]; at 3.7 µM 90% | [6]; at 11.0 µM 98% | [6]; at 33.0 µM 98% | [6]; at 100.0 µM 98% | [7]; at 3.7 µM 85% | [7]; at 11.0 µM 98% | [7]; at 33.0 µM 98% | [7]; at 100.0 µM 91% | [8]; [16] 98% | [8]; [17] 100% | [8]; at 50.0 µM 92.8% | [9]; at 3.7 µM 93% | [9]; [16] 97% | [9]; at 11.0 µM 98% | [9]; at 33.0 µM 99% | [9]; [17] 99% | [9]; at 50.0 µM 91.8% | [9]; at 100.0 µM 99% | [10]; at 3.7 µM 92% | [10]; at 11.0 µM 99% | [10]; at 33.0 µM 99% | [10]; at 100.0 µM 95% | [11]; at 11.0 µM 98% | [11]; at 33.0 µM 98% | [11]; at 100.0 µM 99% | [12]; at 3.7 µM 93% | [12]; at 11.0 µM 98% | [12]; at 33.0 µM 99% | [12]; at 100.0 µM 98% | [13]; [16] 98% | [13]; [17] 99% | [13]; at 50.0 µM 88.7%

CCN(CC)N=Nc1c(C(N)=O)n[nH]c1C
inactive: [2]; at 1.2 µM 0% | [2]; at 3.7 µM -3% | [2]; at 11.0 µM 8% | [2]; at 33.0 µM 47% | [14]; at 1.2 µM -2% | [14]; at 3.7 µM 3% | [14]; at 11.0 µM 5% | [14]; at 33.0 µM 31% | [4]; at 1.2 µM -10% | [4]; at 3.7 µM -8% | [4]; [16] -138% | [4]; at 11.0 µM 9% | [4]; at 33.0 µM 54% | [4]; [17] 56% | [5]; at 1.2 µM 2% | [5]; at 3.7 µM 1% | [5]; [16] -46% | [5]; at 11.0 µM 8% | [5]; at 33.0 µM 2% | [5]; [17] -40% | [5]; at 50.0 µM 15.8% | [5]; at 100.0 µM 27% | [6]; at 1.2 µM -2% | [6]; at 3.7 µM 1% | [6]; at 11.0 µM 0% | [6]; at 33.0 µM 3% | [6]; at 100.0 µM 23% | [15]; [16] -62% | [15]; [17] -35% | [15]; at 50.0 µM -0.05% | [7]; at 1.2 µM -5% | [7]; at 3.7 µM 1% | [7]; at 11.0 µM 0% | [7]; at 33.0 µM 0% | [7]; at 100.0 µM 4% | [9]; at 1.2 µM -15% | [9]; at 3.7 µM -12% | [9]; [16] -65% | [9]; at 11.0 µM -9% | [9]; at 33.0 µM -9% | [9]; [17] -84% | [9]; at 50.0 µM -22.8% | [9]; at 100.0 µM -2% | [10]; at 1.2 µM -1% | [10]; at 3.7 µM 0% | [10]; at 11.0 µM -1% | [10]; at 33.0 µM -1% | [10]; at 100.0 µM 2% | [13]; [16] -124% | [13]; [17] -75% | [13]; at 50.0 µM 40.4% | [1]; at 1.2 µM -2% | [1]; at 3.7 µM 0% | [1]; at 11.0 µM 6% | [1]; at 33.0 µM 23%
active: [2]; at 100.0 µM 93% | [14]; at 100.0 µM 80% | [4]; at 50.0 µM 85.3% | [4]; at 100.0 µM 92% | [1]; at 100.0 µM 83%
